Compounds without any hit were thinned out: in the full panel of roughly 79,000, 15% have a hit. Calls of active or inactive are those of the source. No stated cut-off is given here; in the data, active means growth inhibition above about 70%; inactive means the rest.
Experiments:
[1] = NCI Yeast Anticancer Drug Screen. Data for the rad50 strain (AID 155);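 further: 0% = growth of vehicle-only cultures of the same strain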; details: S. cerevisiae rad50 strain growth inhibition, hits give high values
Outline: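 Yeast carrying a defined DNA repair defect were exposed to test compounds, and growth was compared with vehicle-treated controls to give percent inhibition.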

[2] = NCI Yeast Anticancer Drug Screen. Data for the mec2-1 strain (AID 157); details: S. cerevisiae mec2-1 strain, hits give high values
Outline: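 Cells of the genetically defined mec2-1 yeast strain are incubated with test compound. Inhibition of growth is calculated against vehicle-treated controls.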

[3] = NCI Yeast Anticancer Drug Screen. Data for the sgs1 mgt1 strain (AID 161);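 further: 0% = growth of cultures given vehicle only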; details: S. cerevisiae sgs1 mgt1 strain, hits give high values
Outline: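 Inhibition of yeast growth, normalised to vehicle-treated controls, is reported for a strain bearing genetic alterations in DNA damage repair.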

[4] = NCI Yeast Anticancer Drug Screen. Data for the cln2 rad14 strain (AID 165);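 further: 0% = growth equal to vehicle treated cultures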; details: S. cerevisiae cln2 rad14 strain, hits give high values
Outline: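 The screen exposed genetically defined yeast (cln2 rad14) to test compounds and scored growth inhibition relative to vehicle-treated controls.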

[5] = NCI Yeast Anticancer Drug Screen. Data for the bub3 strain (AID 167); details: S. cerevisiae bub3 mutant strain, hits give high values
Outline: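 Compounds were applied to a genetically altered yeast strain carrying a cell-cycle control defect. Growth inhibition was scored against vehicle-treated controls.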

[6] = NCI Yeast Anticancer Drug Screen. Data for the mlh1 rad18 strain (AID 175); details: S. cerevisiae mlh1 rad18 strain growth inhibition, hits give high values
Outline: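 Compound-treated yeast growth, normalised to vehicle controls. Strain bears defined DNA repair mutations.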

[7] = at 5.0 µM (retest, dose inferred, filed as 0.5)
[8] = at 50.0 µM (retest, dose inferred, filed as 5.0)

Measured: growth inhibition

CCN(C(C)=O)c1ccc2c(c1)Cc1ccccc1-2
inactive: [1]; [7] 3% | [2]; [7] -3% | [3]; [7] 5% | [4]; [7] -2% | [5]; [7] 11% | [6]; [7] -10%
active: [1]; [8] 96% | [1]; at 50.0 µM 97.2% | [2]; [8] 97% | [2]; at 50.0 µM 95.2% | [3]; [8] 97% | [3]; at 50.0 µM 96.8% | [4]; [8] 96% | [4]; at 50.0 µM 94.8% | [5]; [8] 96% | [5]; at 50.0 µM 97.4% | [6]; [8] 97% | [6]; at 50.0 µM 96.8%

C=C1C(=O)O[C@@H]2C[C@@]3(C)CCC[C@H](C)C3=C[C@H]12 (tested in a mixture with another compound)
inactive: [1]; [7] 9% | [2]; [7] 14% | [3]; [7] 4% | [4]; [7] 30% | [5]; [7] 13% | [6]; [7] 19%
active: [1]; [8] 96% | [1]; at 50.0 µM 91.8% | [2]; [8] 97% | [2]; at 50.0 µM 93% | [3]; [8] 97% | [3]; at 50.0 µM 92.3% | [4]; [8] 91% | [4]; at 50.0 µM 90% | [5]; [8] 98% | [5]; at 50.0 µM 91.2% | [6]; [8] 98% | [6]; at 50.0 µM 91.5%

O=C(O)/C=C/C(=O)Nc1cccc2c1C(=O)c1ccccc1-2
active: [1]; [8] 89% | [1]; at 50.0 µM 92.3% | [2]; [8] 93% | [2]; at 50.0 µM 97.9% | [3]; [8] 95% | [3]; at 50.0 µM 97.3% | [4]; [8] 96% | [4]; at 50.0 µM 89.7% | [5]; [8] 93% | [5]; at 50.0 µM 95.9% | [6]; [8] 97% | [6]; at 50.0 µM 96.1%
inactive: [1]; [7] 18% | [2]; [7] -18% | [3]; [7] 35% | [4]; [7] 8% | [5]; [7] 17% | [6]; [7] 34%

C[n+]1c(/C=C/c2ccccc2Cl)ccc2ccccc21
active: [1]; at 50.0 µM 98.7% | [2]; [8] 80% | [2]; at 50.0 µM 99% | [3]; at 50.0 µM 99.2% | [4]; at 50.0 µM 98.5% | [5]; at 50.0 µM 98.8% | [6]; at 50.0 µM 98.8%
inactive: [1]; [7] -3% | [1]; [8] 37% | [2]; [7] 2% | [3]; [7] -8% | [3]; [8] 35% | [4]; [7] 0% | [4]; [8] 34% | [5]; [7] -5% | [5]; [8] 33% | [6]; [7] -8% | [6]; [8] 48%

O=C(NO)Nc1nc(Cl)c(Cl)nc1Cl
active: [1]; [8] 97% | [1]; at 50.0 µM 90% | [2]; [8] 99% | [2]; at 50.0 µM 92.7% | [3]; [8] 99% | [3]; at 50.0 µM 90.2% | [4]; [8] 99% | [4]; at 50.0 µM 83.5% | [5]; [8] 98% | [5]; at 50.0 µM 90.3% | [6]; [8] 99% | [6]; at 50.0 µM 90.3%
inactive: [1]; [7] 16% | [2]; [7] 18% | [3]; [7] 30% | [4]; [7] 2% | [5]; [7] 6% | [6]; [7] 20%

OC(c1cc(-c2ccc(Cl)c(Cl)c2)nc2ccccc12)C1CCCCN1 (configuration not stated)
inactive: [1]; at 50.0 µM 38.2% | [2]; [8] 12% | [2]; at 50.0 µM 32.8% | [3]; at 50.0 µM 9.85% | [4]; [8] 29% | [4]; at 50.0 µM -14.2% | [5]; [8] 61% | [5]; at 50.0 µM 66.3%
active: [1]; [7] 95% | [1]; [8] 70% | [2]; [7] 100% | [3]; [7] 84% | [3]; [8] 77% | [4]; [7] 99% | [5]; [7] 99% | [6]; [7] 99% | [6]; [8] 92% | [6]; at 50.0 µM 88.5%

CCOC(=O)c1c(C)n(C)c2c1nnc1ccccc12
inactive: [1]; [7] 16% | [1]; at 50.0 µM 64.7% | [2]; [7] 15% | [2]; at 50.0 µM 51.1% | [3]; [7] 19% | [3]; at 50.0 µM 59% | [4]; [7] 12% | [4]; [8] 69% | [4]; at 50.0 µM 55.2% | [5]; [7] 1% | [5]; at 50.0 µM 46% | [6]; [7] 7% | [6]; at 50.0 µM 57.1%
active: [1]; [8] 85% | [2]; [8] 79% | [3]; [8] 82% | [5]; [8] 73% | [6]; [8] 83%

O=C(O)C1CCC(CC2CC3CCC2C3)CC1 (configuration not stated)
active: [1]; [8] 79% | [1]; at 50.0 µM 74.7% | [2]; at 50.0 µM 88.5% | [3]; [8] 85% | [5]; at 50.0 µM 73.3% | [6]; [8] 86%
inactive: [1]; [7] -146% | [2]; [7] -54% | [2]; [8] 54% | [3]; [7] -58% | [3]; at 50.0 µM 41.8% | [4]; [7] -79% | [4]; [8] 65% | [4]; at 50.0 µM 44.2% | [5]; [7] -73% | [5]; [8] 69% | [6]; [7] -125% | [6]; at 50.0 µM 53.8%

C[n+]1cccc2c1-c1ccccc1C2=O
inactive: [1]; [7] 6% | [1]; [8] 22% | [1]; at 50.0 µM -2.25% | [2]; [7] -1% | [2]; [8] 22% | [2]; at 50.0 µM 1.6% | [3]; [7] 3% | [3]; [8] 8% | [3]; at 50.0 µM 8.15% | [4]; [7] -3% | [4]; [8] 1% | [4]; at 50.0 µM 39.5% | [5]; [7] -2% | [5]; [8] 9% | [5]; at 50.0 µM 11.1% | [6]; [7] 2% | [6]; [8] 28% | [6]; at 50.0 µM 16.1%
